The values that follow come from PubChem BioAssay (Tox21).

Structures are written as SMILES. Results filed as inconclusive are left out. Activity calls are given as the source filed them. Calls follow the shape of the dose curve; as a rule, active = well fitted cell-killing curve with a large enough effect in the repeat runs; inconclusive = weak or mixed curves; inactive = flat fitted curve, though single readings scatter.
% is scaled to controls: 0 for no effect and ±100 for the full control effect.

The assay in a line: qHTS assay to identify small molecule antagonists of the TGF-beta/Smad signaling pathway - cell viability counter screen (AID 1346824). Also: nearly all actives have a fitted effect of over 50% in size. The following applies: SBE-bla HEK293T viability, CellTiter-Glo luminescence; series mostly up to 76.8 µM. The source says:
U.S. Tox21 Program National Center for Advancing Translational Sciences [NCATS] NIH Chemical Genomics Center [NCGC] U.S. Environmental Protection Agency [EPA] National Institutes of Environmental Health Sciences [NIEHS] National Toxicology Program [NTP] U.S. Food and Drug Administration [FDA] Tox21 Assay Overview: Transforming growth factor beta (TGF-beta) superfamily consists of a large number of structurally related dimeric proteins that act as hormones or local mediators in regulating a wide range of biological functions. This superfamily includes TGF-betas themselves, the bone morphogenetic proteins (BMPs) and the activins. These ligands induce oligomerization of serine/threonine receptor kinases and phosphorylate the cytoplasmic signaling molecules of Smad protein family. CellSensor SBE-bla HEK 293T cell line (Life Technologies, Carlsbad, CA), responsive to TGF-beta was used to screen Tox21 10K compound library for identification of agonists/antagonists of the Smad signaling pathway. This cell line contains a beta-lactamase reporter gene under control of the Smad binding element (SBE) stably integrated into HEK 293T cells. Also cytotoxicity of the compounds was tested in parallel by measuring the cell viability using CellTiter-Glo assay system in the same wells.
Tox21 Assay Protocol Summary: SBE-bla HEK 293T cells were dispensed at 4,000/well in 5 uL of assay medium into black wall/clear-bottom 1536-well plates using a Multidrop Combi (ThermoFisher Scientific, Waltham, MA) dispenser. After the assay plates were incubated at 37 C and 5% CO2 for an overnight, 23 nL of compounds dissolved in DMSO, positive controls or DMSO only was transferred to the assay plate by a Pintool station (Kalypsys, San Diego, CA). Compound transfer was followed by the addition of 1 uL of 0.25 ng/mL TGF-beta1 or assay buffer using two separate tips of Flying Reagent Dispenser (FRD, Aurora Discovery, San Diego, CA). The assay plates were incubated at 37 C and 5% CO2 for 5 hr. One uL of LiveBLAzer B/G FRET substrate (Life Technologies) was added using a Flying Reagent Dispenser (FRD, Aurora Discovery, San Diego, CA) and the plates were incubated at room temperature for 2 hr. Fluorescence intensity (405 nm excitation, 460 nm and 530 nm emissions) was measured using an Envision plate reader (PerkinElmer, Shelton, CT). For cytotoxicity read, 4 uL of CellTiter-Glo reagent (Promega Corporation, Madison, WI) was added to each well of the assay plates using FRD. After 30 min incubation at room temperature, the luminescence intensity was measured using ViewLux plate reader (PerkinElmer).
(In general: qHTS replaces the single test concentration by a dilution series.)
For `CC(C)(C)C1(CCc2ccc(Cl)cc2)CO1` (stereo not given), the molecule was called inactive.

With `CCCCCCC(O)CCCCCCCCCCC(=O)OC` (stereo not given), the molecule was called inactive.

As to `CC(C)C1CCC(C(=O)N[C@H](Cc2ccccc2)C(=O)O)CC1` (stereo not given in full), the outcome was inactive.

Consider `CC[C@H]1OC(=O)[C@H](C)[C@@H](O[C@H]2C[C@@](C)(OC)[C@@H](O)[C@H](C)O2)[C@H](C)[C@@H](O[C@@H]2O[C@H](C)C[C@H](N(C)C)[C@H]2O)[C@](C)(O)C[C@@H](C)CN(C)[C@H](C)[C@@H](O)[C@]1(C)O`, for which the result was inactive.

Regarding `ClC1=C(Cl)C1(Cl)Cl`, the outcome was inactive.

Take `CC(=O)N[C@@H](Cc1ccc(O)cc1)C(=O)O`: the call was inactive.

For `Cc1cc(CCC(=O)OCCOCCOCCOC(=O)CCc2cc(C)c(O)c(C(C)(C)C)c2)cc(C(C)(C)C)c1O`, the result was inactive.

With `CCCCC[C@H](O)/C=C/[C@H]1[C@H](O)CC(=O)[C@@H]1C/C=C\CCCC(=O)O`, the outcome was inactive.

`C=CCOC(=O)COCCC(C)C`: the molecule was classed as inactive.

For the molecule `Oc1cccc2[nH]ccc12`, the outcome was inactive.

`O=C(c1ccccc1)c1ccc(O)cc1`: the outcome was inactive.

As for `CC(=O)OCC(=O)[C@@]1(OC(C)=O)[C@@H](C)C[C@H]2[C@@H]3C[C@H](F)C4=CC(=O)C=C[C@]4(C)[C@@]3(F)[C@@H](O)C[C@@]21C`, the molecule was called inactive.

For `CC(C)N=C=NC(C)C`, the molecule was called inactive.

Turning to `COc1ccc(-n2nc(C(F)F)cc2-c2ccc(S(C)=O)cc2)cc1` (stereo not given), the result was inactive.

For the molecule `CC(C)(C)CCCCCCOC(=O)c1ccccc1C(=O)OCCCCCCC(C)(C)C`, the result was inactive.

Regarding `Nc1ccc(S(=O)(=O)NCc2ccccc2)cc1`, the molecule was classed as inactive.

For the molecule `CCCCCCCCCCCCCCN(C)C`, the viability change, negative = cytotoxic is -8.55% [at 15.8 µM] (inactive).

Take `CCCCCCCC/C=C\CCCCCCCC(=O)OCCO`: the call was inactive.

Regarding `COC(=O)C1=C(C)NC(C)=C(C(=O)OC(C)(C)CN(C)CCC(c2ccccc2)c2ccccc2)C1c1cccc([N+](=O)[O-])c1` (stereo not given), the molecule was called inactive.

As for `CC(C)(C)NCC(O)COc1cccc2c1C[C@H](O)[C@H](O)C2` (stereo not given in full), the outcome was inactive.

As for `CC(=O)OCC1=C(C(=O)O)N2C(=O)[C@@H](NC(=O)CSc3ccncc3)[C@H]2SC1`, the call was inactive.

Turning to `CC(C)Cc1ccc(CC(=O)O)cc1`, the result was inactive.

`C=CC(=O)O`: the molecule was classed as inactive.

Turning to `CCCCCCCCCCCCCC(=O)OCC(O)CO` (stereo not given), the call was inactive.

As for `CC1CCCC(=O)C1=O` (stereo not given), the result was inactive.

Turning to `CC(C)OC(=O)c1ccccc1C(=O)OC(C)C`, the outcome was inactive.

For `CC(=O)C(=O)CC(C)C`, the call was inactive.

As for `NC(=O)CCCCC(N)=O`, the molecule was classed as inactive.

Consider `C=Cc1ccc(OC(C)=O)cc1`, for which the call was inactive.

In the case of `CC(=O)OC(C)C[N+](C)(C)C` (stereo not given), the outcome was inactive.

`CC1C(C)(C)C2=C(C(=O)CCC2)C1(C)C` (stereo not given): the result was inactive.

Regarding `C1CCCCC1`, the molecule was called inactive.

As to `CC[C@@H](CO)NCCN[C@@H](CC)CO`, the outcome was inactive.

On to `Cc1ccccc1S(N)(=O)=O`, for which the result was inactive.

Regarding `CC(C)CC(O)CC(C)C`, the call was inactive.

Consider `CCOc1ncc(F)c(=O)[nH]1`, for which the call was inactive.

On to `CNc1c2c(nn1C)CCCC2`, for which the result was inactive.

Turning to `O=C1OC[C@H](Cc2cccc(O)c2)[C@H]1Cc1cccc(O)c1`, the molecule was called inactive.

As for `CCCCOCCOC(=O)c1cccnc1`, the molecule was called inactive.

In the case of `O=S(=O)(Cl)c1c(Cl)cccc1Cl`, the molecule was called inactive.
